PubChem BioAssay AID1578 (Sanford-Burnham Center for Chemical Genomics, 2009)
Among all 290,000 compounds or so, about 3,000 (1%) were called active. For the sample, actives were picked, then their nearest neighbours and some compounds at random. Unmarked numbers belong to inactive results. No stated cut-off is given here; in the data, active means inhibition mostly above about 36% (no sharp cut-off); inactive means mostly below about 34%.

Experiment: NOD1 signaling inhibitors, primary screen, cell-based, luminescence, uHTS (AID 1578);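 further: HEK-293T reporter cells stimulated with the NOD1 agonist gamma-tri-DAP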
Conditions: NOD1-driven NF-kB luciferase reporter cells, at 4 µM, active compounds read high

| SMILES | inhibition |
| --- | --- |
| Cc1nn(-c2ccccc2Cl)c(Cl)c1/C=N/Nc1cccc(C(=O)O)c1 | 19.9% |
| COc1cc(OC)cc(C(=O)Nn2cc(C(=O)Nc3ccccc3F)c3ccccc3c2=O)c1 | -16.8% |
| COCCC(=O)NC1CCCc2c1cnn2-c1cccc(C)c1C (stereo not given) | -25.1% |
| C#CC(=O)N(c1cccc(OC)c1)C(C(=O)NC1CCCC1)c1cccs1 (stereo not given) | 22.1% |
| O=C(O)c1cc(-c2ccc(Cl)cc2)n(-c2ccccc2)n1 | -29.5% |
| N#CCSc1nnc(-c2ccc3c(c2)OCO3)o1 | -37.8% |
| CC(=O)n1cc(CO)c2ccccc21 | -5.2% |
| Nc1cc(S(=O)(=O)c2ccc(O)c(N)c2)ccc1O | -4.4% |
| CC(C)(C)c1ccc(C(=O)c2c[nH]c(C(=O)NCCCN3CCOCC3)c2)cc1 | -19.7% |
| O=C(Nc1ccccc1)C1COc2ccccc2O1 (stereo not given) | -21.9% |
| CCOC(=O)c1c(-c2ccccc2)csc1NC(=O)c1cc(S(=O)(=O)N2CCOCC2)ccc1C | -1.6% |
| CC(=O)Nc1cc(-c2ccc(Cl)cc2)nn1-c1ccccc1 | -11.7% |
| CC1CCCC(C)N1C(=O)CSc1nc2c(c(=O)n(C)c(=O)n2C)n1C (stereo not given) | -1% |
| CCN(CC(=O)Nc1c(F)cccc1F)C(=O)c1n[nH]c2ccccc12 | -21.6% |
| Cc1cccc2sc(NNC(=O)c3cc(-c4cccs4)nc4ccccc34)nc12 | 86.7% (active) |
| Cn1ncc2c(O/N=C(\N)c3ccc(C(C)(C)C)cc3)ncnc21 | 98.4% (active) |
| Cc1cc(/C=C2\SC(=Nc3ccc(F)cc3)NC2=O)c(C)n1-c1ccc(S(N)(=O)=O)cc1 | -10.7% |
| Cc1ccc2c(c1)cc(CN(Cc1cccnc1)C(=O)NCc1ccccc1)c1nnnn12 | -2.2% |
| O=C(NCC(O)c1ccc2ccccc2c1)c1c(F)cccc1F (stereo not given) | -2.4% |
| Cc1cccc(N2C(=O)C3C4C=CC(CC4)C3C2=O)c1 (stereo not given) | -21.6% |
| CSC1=C(C#N)C(=O)NC(c2ccccc2O)S1 (stereo not given) | -3.8% |
| CCCCOCCCNc1ncnc2c1[nH]c1ccccc12 | 65.9% (active) |
| Cc1ccc(/C=C/C(=O)Nc2nc3ccccc3[nH]2)cc1 | -16.1% |

| SMILES | inhibition |
| --- | --- |
| CC(C)n1cc(CN2CCC(n3nccc3NC(=O)CCCc3ccccc3)CC2)cn1 | -24.8% |
| CCc1ccc(-c2csc(NC(=O)C3=NN(c4ccccc4)C(=O)CC3)n2)cc1 | 51.4% |
| COCC1CCN(C(=O)c2cc(COc3ccccc3SC)on2)C1 (stereo not given) | -17.6% |
| O=C(O)CSc1ncnc2sc(-c3ccccc3)cc12 | -16.7% |
| CC(=O)c1ccc(-n2cc(-c3ccc(C(C)(C)C)cc3)[n+]3c2SCCC3)cc1 | 5.2% |
| CCCCCn1c(N)c(C#N)c2nc3ccccc3nc21 | 8.5% |
| O=C(NC1CC1)c1ccc(CS(=O)c2ccccc2)o1 (stereo not given) | -19% |
| CN(C)S(=O)(=O)N1CCC(Oc2cccc(C(=O)NC3CCOC3)c2)CC1 (stereo not given) | -17.9% |
| CCCC1C(C#N)=C(N)Oc2n[nH]c(C(C)(C)C)c21 (stereo not given) | -47.4% |
| Cc1ccc2[nH]cc(/C=C/c3cc[n+](C)cc3)c2c1 | 4.2% |
| COc1ccc(CCNC(=O)c2ccc3c(c2)N(Cc2ccc(C)cc2)CCS3)cc1OC | 8.4% |
| Cc1ccccc1C(CC(=O)c1cccs1)C(C#N)C#N (stereo not given) | 85.2% (active) |
| COc1ccc(/C=N/NC(=O)c2cc(C3CC3)[nH]n2)cc1OC | -1.2% |
| CC(C)c1nc2sc3c(NCc4ccco4)ncnc3c2c2c1COC(C)(C)C2 | 64% (active) |
| O=C(O)c1ccc(-c2ccc(-c3ccccc3)cc2)s1 | 93.5% (active) |
| Cc1ccc(C(=O)N/N=C(/CC(=O)c2cccs2)C(F)(F)F)cc1 | 70% (active) |
| COCCNC(=O)C(c1ccc(OC)cc1)N(Cc1ccco1)C(=O)CCC(=O)Nc1ccccn1 (stereo not given) | 19.2% |
| COc1cc(CN2CCCN(C)CC2)cc([N+](=O)[O-])c1O | -23.1% |
| O=C(Nc1ccc(C(=O)N2CCOCC2)cc1)Nc1cccc(C(F)(F)F)c1 | 60% (active) |
| O=C(NCCNC(=O)c1ccccc1)c1ccccc1 | -9.5% |
| Cc1ccc(NC(=O)CC2SC(=NC3CCCCC3)NC2=O)cc1 (stereo not given) | -23.2% |
| COc1ccc(C(C)C)cc1S(=O)(=O)N1CCC(C(=O)NCc2cccnc2)CC1 | -9.3% |
| C/C(=N\N=C(/N)SC1CC(=O)N(c2ccc(Br)cc2)C1=O)c1cccs1 (stereo not given) | 87.7% (active) |

| SMILES | inhibition |
| --- | --- |
| O=c1oc2ccccc2cc1-c1ccccc1 | -31.9% |
| CN1C(=O)C(c2nnc(Nc3cccc4ccccc34)s2)C2CC1(C)Oc1ccccc12 (stereo not given) | 3.3% |
| CCN1CCN(CC(O)COCCOc2ccc(Br)cc2)CC1 (stereo not given) | -19.1% |
| O=C(Nc1ccc([N+](=O)[O-])cc1)C(=O)Nc1cccc(C(=O)O)c1 | 79.5% (active) |
| O=C(CSc1nc2cccnc2n1Cc1ccccc1)NCc1ccco1 | 8.8% |
| CCN(CC)C(=O)Cn1cc(C(=O)C(=O)N(CC)C2CCCCC2)c2ccccc21 | -4.6% |
| Cc1cccc(C)c1OCC(=O)Nc1cccc(C(=O)O)c1 | -10.3% |
| O=C(Nc1sc2c(c1C(=O)O)CCCCC2)c1ccccc1 | 43.3% |
| C=CCn1c(COc2ccccc2)nnc1SCC(=O)N/N=C/c1cc(Cl)ccc1O | 39.9% (active) |
| O=S(=O)(Nc1ccc2cn[nH]c2c1)c1ccc(Cl)cc1 | -12.5% |
| COC(=O)c1cn(NC(=O)c2ccccc2[N+](=O)[O-])c(=O)c2ccccc12 | -27.3% |
| CC(=O)N1CCOc2ccc(S(=O)(=O)NC(C)c3ccccc3)cc21 (stereo not given) | 1.8% |
| N=c1ccn(Cc2ccc(Cl)cc2)cc1 | 30.5% |
| CCc1nnc(NC(=O)c2nn(-c3ccccc3)nc2C)s1 | -6.6% |
| Oc1csc(Cc2nc(-c3ccc4ccccc4c3)cs2)n1 | 4.6% |
| NNc1nc(C(F)(F)F)nc2ccccc12 | -7.9% |
| O=C1c2ccccc2-c2c1cccc2C(=O)N1CCCCCC1 | 0.4% |
| Nc1cccc2c1C(=O)N(C(=O)/C=C/c1cccc(Br)c1)C2=O | 3.9% |
| COc1ccc(O)c(-c2[nH]ncc2C(=O)c2cccc(C)c2)c1 | -6.8% |
| CC(Oc1ccc([N+](=O)[O-])cc1)C(=O)NCCCN1CCOCC1 (stereo not given) | -6.2% |
| C/C(=N\Nc1ccc(C(=O)O)cc1)c1ccc(Br)cc1 | 5% |
| O=C(O)CSc1nnc(CSc2nc3ccccc3s2)n1-c1ccccc1 | -26.6% |
| CCOC(=O)/C(C#N)=C\c1cccnc1 | -19.2% |

| SMILES | inhibition |
| --- | --- |
| CCC/C(C)=C/c1ccc(CC)cn1 | 12.7% |
| N#CC(C#N)=C1C=CC=CN1/C(=C\c1ccco1)C(=O)c1ccc(Cl)cc1 | 104% (active) |
| CCOC(=O)c1cnn(-c2ccccc2)c1-n1cccc1C(=O)C(=O)Nc1ccccc1 | -28.7% |
| Oc1cccc2ccc(/C=C/c3cccs3)nc12 | -7.6% |
| COc1ccc(/C=N\NC(=O)c2ccccc2)cc1COc1ccc(F)cc1 | 39.2% |
| COc1ccc(/C=C/c2ccc3cccc(O)c3n2)cc1Br | 6.9% |
| COc1ccc(-c2csc(N3CCC(c4ccccc4)C3)n2)cc1 (stereo not given) | 26.8% |
| CCCCn1c(SCC(=O)N2CCC(C)CC2)nc2ccsc2c1=O | -16.2% |
| Clc1ccc2nc(-c3ccc4c(c3)OCO4)cn2c1 | -30.6% |
| CC(Oc1ccc(Cl)cc1Cl)c1nc(-c2ccc(NC(=O)c3ccco3)cc2)no1 (stereo not given) | -12.3% |
| CC(NC(=O)c1ccc2nc[nH]c2c1)c1ccccc1 (stereo not given) | -33.6% |
| C/C(=N\NC(=O)c1ccc(COc2ccccc2)cc1)c1ccncc1 | -26.5% |
| CSc1ccc(/C=C/C(=O)OCC(=O)N(C)CCC#N)cc1 | -23% |
| COc1ccc([N+](=O)[O-])cc1N(CC(=O)NCC1CCCO1)S(C)(=O)=O (stereo not given) | -19.1% |
| CCN(CC)c1nc2c(c(=O)[nH]c(=O)n2C)n1CCCc1ccccc1 | -13.8% |
| Clc1ccccc1OCc1nn2c(-c3ccncc3)nnc2s1 | -2.2% |
| O=C(NC1CCCCC1)c1ccc(S(=O)(=O)c2ccccc2Cl)c([N+](=O)[O-])c1 | 91.4% (active) |
| COc1cc(-c2noc(C)c2-c2ccc(N(C)C)nc2)cc(OC)c1OC | 62% (active) |
| CC1CCc2nc(/C(C#N)=C/c3ccncc3)sc2C1 (stereo not given) | 64.3% (active) |
| Cc1nc(C(=O)NCc2ccccc2)sc1C1(C)CC(c2cccc([N+](=O)[O-])c2)=NO1 (stereo not given) | -0.1% |
| O=C(NCCc1ccccc1)c1ccc(CS(=O)Cc2cccc(Cl)c2)o1 (stereo not given) | -20.6% |
